# Measurements as given in the supplement of paper PMC11732987, “Enantioselective OTUD7B fragment discovery through chemoproteomics screening and high-throughput optimisation” (Communications Chemistry, 2025).
# Unmarked numbers belong to inactive results.
# What was measured:
# Experiment in all cases: log2 ratio of Biotin-Ahx-Ub-VS probe labelling (fragment/DMSO); higher = less target engagement (more negative = stronger competition), active = hit call of the paper (q ≤ 0.05, log2 ratio ≤ -1)
# Settings in all cases: compound concentration: 200 uM; treatment time: 3 h
# USP19 = target: T1, USP19 (UniProt O94966)
# T1 sequence (whole entry): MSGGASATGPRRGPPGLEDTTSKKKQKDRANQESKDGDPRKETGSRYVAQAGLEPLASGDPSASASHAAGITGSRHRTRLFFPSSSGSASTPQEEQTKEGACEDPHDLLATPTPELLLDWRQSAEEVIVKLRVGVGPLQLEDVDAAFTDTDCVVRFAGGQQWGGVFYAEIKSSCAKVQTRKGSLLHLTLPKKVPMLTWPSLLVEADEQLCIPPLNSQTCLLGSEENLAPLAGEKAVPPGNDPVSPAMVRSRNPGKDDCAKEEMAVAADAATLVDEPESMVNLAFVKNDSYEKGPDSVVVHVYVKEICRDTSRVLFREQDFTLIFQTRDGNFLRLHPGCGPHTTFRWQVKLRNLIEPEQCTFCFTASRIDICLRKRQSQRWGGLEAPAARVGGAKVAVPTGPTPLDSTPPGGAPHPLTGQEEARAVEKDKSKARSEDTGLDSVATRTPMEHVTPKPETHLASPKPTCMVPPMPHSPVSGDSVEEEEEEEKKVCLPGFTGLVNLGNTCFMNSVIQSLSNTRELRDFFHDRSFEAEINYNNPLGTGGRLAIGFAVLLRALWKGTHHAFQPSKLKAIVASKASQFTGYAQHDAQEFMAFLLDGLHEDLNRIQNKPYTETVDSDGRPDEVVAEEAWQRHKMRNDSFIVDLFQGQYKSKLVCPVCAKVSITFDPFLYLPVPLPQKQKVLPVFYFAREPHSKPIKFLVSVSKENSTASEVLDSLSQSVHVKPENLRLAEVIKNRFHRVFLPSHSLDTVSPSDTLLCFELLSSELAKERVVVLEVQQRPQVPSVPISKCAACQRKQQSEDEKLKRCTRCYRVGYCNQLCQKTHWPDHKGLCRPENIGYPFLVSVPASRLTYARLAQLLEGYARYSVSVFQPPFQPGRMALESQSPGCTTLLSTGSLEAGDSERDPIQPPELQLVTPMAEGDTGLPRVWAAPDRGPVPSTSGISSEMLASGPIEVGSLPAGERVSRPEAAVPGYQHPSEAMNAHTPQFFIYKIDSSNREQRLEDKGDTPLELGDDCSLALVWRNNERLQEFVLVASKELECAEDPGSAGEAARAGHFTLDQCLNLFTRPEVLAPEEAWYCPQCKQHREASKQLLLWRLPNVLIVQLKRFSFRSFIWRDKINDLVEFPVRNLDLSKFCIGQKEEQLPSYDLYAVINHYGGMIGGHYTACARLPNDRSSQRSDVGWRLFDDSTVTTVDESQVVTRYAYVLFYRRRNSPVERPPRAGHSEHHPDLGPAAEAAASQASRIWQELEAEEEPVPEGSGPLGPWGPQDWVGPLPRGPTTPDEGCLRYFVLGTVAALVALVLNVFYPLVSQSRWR
# How it was run: (§1)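 HEK293T lysate in Tris/CHAPS/IGEPAL buffer with protease inhibitors (495 µg per sample) was given fragment at 200 µM or vehicle for 3 h, in triplicate. It then received Biotin-Ahx-Ub-VS at 0.5 µM final for 1 h. Labelled DUBs were NeutrAvidin-enriched, digested with LysC and trypsin, and run by diaPASEF LC-MS/MS. Values are average log2 fragment/vehicle ratios by unpaired t-test on global-median-normalised Spectronaut quantities of proteins with ≥2 unique peptides.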
# USP22 = target: T2, USP22 (UniProt Q9UPT9)
# T2 sequence (whole entry): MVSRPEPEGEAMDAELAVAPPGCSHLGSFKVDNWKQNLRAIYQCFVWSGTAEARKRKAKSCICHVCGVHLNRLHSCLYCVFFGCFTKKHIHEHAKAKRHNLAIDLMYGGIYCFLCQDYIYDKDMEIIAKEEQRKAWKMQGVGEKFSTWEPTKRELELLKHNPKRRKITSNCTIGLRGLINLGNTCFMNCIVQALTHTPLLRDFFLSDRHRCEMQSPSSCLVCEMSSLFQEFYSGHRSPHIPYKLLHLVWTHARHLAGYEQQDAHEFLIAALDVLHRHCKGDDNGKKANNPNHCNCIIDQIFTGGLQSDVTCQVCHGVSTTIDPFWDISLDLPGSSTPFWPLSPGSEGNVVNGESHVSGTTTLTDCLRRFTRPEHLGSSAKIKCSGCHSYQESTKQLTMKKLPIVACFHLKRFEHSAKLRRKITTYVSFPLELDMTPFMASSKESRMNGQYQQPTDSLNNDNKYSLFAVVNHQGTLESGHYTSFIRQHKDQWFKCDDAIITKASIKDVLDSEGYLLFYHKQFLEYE
# How it was run: as §1
# USP24 = USP24 (UniProt Q9UPU5)
# How it was run: as §1
# USP25 = target: T3, USP25 (UniProt Q9UHP3)
# T3 sequence (whole entry): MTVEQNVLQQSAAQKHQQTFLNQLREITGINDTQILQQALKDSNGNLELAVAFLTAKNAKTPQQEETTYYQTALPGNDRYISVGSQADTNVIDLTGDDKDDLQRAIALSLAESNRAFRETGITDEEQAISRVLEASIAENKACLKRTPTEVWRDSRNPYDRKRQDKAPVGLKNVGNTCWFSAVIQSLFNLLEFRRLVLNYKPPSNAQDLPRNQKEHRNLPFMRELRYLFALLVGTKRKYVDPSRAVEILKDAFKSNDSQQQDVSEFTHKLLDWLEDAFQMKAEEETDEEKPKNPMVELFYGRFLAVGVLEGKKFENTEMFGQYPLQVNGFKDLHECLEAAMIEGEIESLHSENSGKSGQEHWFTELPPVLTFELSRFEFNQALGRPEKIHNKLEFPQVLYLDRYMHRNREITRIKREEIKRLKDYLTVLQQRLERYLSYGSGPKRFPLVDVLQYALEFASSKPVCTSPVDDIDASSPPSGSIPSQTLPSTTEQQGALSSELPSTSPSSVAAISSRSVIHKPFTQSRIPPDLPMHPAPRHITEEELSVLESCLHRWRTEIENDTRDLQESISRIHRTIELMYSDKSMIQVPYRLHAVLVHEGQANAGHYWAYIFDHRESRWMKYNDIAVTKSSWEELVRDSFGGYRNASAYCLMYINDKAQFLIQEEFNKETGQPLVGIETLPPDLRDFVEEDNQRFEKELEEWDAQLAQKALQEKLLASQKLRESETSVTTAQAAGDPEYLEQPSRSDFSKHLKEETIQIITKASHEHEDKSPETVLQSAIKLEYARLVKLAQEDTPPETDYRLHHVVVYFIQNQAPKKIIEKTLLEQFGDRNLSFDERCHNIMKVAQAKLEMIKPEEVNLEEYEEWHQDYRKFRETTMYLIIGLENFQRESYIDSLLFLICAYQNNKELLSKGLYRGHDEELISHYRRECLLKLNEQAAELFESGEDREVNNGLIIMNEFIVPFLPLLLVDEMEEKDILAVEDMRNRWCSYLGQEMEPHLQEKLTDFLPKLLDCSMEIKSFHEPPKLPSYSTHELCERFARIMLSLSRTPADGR
# How it was run: as §1
# USP28 = target: T4, USP28 (UniProt Q96RU2)
# T4 sequence (whole entry): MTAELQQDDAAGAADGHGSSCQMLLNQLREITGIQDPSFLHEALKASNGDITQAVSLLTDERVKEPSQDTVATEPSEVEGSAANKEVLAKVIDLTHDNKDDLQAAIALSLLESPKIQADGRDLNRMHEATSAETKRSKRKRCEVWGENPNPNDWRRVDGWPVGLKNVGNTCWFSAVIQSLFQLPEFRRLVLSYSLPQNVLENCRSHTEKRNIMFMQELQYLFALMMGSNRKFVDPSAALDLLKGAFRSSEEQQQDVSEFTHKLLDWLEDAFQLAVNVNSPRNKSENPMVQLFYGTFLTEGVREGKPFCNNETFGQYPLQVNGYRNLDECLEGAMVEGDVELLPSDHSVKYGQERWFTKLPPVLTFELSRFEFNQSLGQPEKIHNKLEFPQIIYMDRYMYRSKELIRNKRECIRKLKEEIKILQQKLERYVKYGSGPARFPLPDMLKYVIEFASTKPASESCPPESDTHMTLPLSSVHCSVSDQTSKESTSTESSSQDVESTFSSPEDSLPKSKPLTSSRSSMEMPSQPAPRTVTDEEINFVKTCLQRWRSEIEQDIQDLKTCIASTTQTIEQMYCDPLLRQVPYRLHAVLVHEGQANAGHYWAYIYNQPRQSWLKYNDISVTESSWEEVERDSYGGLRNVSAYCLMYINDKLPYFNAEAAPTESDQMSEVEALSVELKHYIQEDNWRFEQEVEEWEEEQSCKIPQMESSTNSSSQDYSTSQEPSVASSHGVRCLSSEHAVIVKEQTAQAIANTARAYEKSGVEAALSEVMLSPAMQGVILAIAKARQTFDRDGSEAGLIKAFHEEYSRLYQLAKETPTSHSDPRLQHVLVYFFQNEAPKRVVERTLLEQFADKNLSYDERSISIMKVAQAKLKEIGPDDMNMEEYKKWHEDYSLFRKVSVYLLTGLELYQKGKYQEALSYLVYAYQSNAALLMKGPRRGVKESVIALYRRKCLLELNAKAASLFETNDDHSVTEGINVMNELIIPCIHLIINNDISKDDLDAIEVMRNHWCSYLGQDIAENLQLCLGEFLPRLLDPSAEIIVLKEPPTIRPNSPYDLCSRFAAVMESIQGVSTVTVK
# How it was run: as §1
# Chain of USP24 (Q9UPU5 whole entry): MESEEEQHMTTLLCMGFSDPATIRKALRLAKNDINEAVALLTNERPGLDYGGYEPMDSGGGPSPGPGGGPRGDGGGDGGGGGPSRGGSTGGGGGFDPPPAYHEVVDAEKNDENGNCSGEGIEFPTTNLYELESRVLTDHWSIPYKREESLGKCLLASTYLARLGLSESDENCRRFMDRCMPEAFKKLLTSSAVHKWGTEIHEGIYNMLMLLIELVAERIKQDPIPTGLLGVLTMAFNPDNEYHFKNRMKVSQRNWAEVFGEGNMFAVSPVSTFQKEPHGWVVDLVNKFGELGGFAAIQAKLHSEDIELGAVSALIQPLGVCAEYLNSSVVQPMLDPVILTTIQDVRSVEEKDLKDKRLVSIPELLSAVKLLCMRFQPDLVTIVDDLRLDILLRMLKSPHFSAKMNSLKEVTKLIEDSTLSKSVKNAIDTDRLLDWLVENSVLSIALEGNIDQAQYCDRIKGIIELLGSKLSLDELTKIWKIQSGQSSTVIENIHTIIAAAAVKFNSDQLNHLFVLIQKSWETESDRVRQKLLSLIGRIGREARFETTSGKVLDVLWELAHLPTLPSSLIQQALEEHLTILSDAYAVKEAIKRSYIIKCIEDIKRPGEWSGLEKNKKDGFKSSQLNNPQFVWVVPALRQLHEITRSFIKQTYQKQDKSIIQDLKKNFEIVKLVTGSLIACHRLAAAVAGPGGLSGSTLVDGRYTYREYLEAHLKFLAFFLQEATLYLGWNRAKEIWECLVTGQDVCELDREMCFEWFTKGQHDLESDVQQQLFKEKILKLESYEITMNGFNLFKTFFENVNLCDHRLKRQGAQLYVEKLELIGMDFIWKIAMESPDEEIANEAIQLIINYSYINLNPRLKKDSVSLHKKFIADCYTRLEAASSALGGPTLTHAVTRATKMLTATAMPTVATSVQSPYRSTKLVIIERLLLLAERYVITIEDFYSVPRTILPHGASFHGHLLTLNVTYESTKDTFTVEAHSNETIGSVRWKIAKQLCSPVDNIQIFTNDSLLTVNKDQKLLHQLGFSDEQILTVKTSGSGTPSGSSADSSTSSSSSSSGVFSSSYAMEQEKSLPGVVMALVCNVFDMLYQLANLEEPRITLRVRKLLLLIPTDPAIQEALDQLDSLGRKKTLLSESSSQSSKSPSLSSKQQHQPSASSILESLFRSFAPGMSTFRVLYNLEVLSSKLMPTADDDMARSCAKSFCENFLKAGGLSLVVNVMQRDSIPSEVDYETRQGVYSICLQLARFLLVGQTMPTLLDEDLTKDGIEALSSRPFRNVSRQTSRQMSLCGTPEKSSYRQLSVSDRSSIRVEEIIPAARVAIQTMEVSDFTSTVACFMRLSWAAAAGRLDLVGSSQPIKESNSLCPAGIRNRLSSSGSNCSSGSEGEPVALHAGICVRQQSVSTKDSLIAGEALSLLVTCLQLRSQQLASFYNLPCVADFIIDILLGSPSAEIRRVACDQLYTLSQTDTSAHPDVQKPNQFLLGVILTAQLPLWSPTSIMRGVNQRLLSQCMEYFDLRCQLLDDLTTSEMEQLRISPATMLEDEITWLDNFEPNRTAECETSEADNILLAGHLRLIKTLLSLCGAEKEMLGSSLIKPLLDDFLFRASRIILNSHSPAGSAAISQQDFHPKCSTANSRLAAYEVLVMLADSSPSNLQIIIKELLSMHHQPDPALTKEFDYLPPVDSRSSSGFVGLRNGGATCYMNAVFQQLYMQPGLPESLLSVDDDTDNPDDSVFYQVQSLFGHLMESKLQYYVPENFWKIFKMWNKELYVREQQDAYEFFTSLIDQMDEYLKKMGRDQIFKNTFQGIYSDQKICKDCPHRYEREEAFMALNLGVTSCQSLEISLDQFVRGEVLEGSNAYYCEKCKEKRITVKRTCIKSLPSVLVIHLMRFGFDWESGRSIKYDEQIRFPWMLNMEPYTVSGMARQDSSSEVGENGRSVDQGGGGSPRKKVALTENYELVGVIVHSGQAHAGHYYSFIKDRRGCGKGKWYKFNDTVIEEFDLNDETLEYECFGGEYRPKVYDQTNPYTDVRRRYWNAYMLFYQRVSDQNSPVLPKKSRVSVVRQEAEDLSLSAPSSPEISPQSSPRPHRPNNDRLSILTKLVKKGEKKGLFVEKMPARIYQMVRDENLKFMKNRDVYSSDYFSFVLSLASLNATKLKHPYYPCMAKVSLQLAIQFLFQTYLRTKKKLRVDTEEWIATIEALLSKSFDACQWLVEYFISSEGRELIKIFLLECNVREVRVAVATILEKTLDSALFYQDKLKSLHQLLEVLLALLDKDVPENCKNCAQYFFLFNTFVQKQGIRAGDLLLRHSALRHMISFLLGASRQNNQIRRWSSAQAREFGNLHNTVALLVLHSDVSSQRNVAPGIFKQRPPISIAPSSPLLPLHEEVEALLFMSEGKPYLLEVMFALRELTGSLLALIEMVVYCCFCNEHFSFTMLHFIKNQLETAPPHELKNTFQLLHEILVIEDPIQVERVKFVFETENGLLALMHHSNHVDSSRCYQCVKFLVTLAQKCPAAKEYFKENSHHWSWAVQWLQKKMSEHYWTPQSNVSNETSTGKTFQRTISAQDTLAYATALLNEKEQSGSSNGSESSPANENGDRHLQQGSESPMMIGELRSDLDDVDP
smiles,measurement,setting,value
O=C(CCl)Nc1cc2c(cc1Cl)OCCO2,log2 ratio of Biotin-Ahx-Ub-VS probe labelling,USP19,0.00638
same,log2 ratio of Biotin-Ahx-Ub-VS probe labelling,USP22,-0.112
same,log2 ratio of Biotin-Ahx-Ub-VS probe labelling,USP24,-0.0527
same,log2 ratio of Biotin-Ahx-Ub-VS probe labelling,USP25,-1.52 (active)
same,log2 ratio of Biotin-Ahx-Ub-VS probe labelling,USP28,-1.81 (active)
